{"source": "PubChem BioAssay (NCATS)", "note": "Records with an inconclusive call do not appear. The source made the active and inactive calls. Calls follow the shape of the full dose curve."}
{"biological_target": "Retinoic acid receptor RXR-alpha (Homo sapiens) (UniProt P19793)", "sequence (P19793 whole entry, looked up)": "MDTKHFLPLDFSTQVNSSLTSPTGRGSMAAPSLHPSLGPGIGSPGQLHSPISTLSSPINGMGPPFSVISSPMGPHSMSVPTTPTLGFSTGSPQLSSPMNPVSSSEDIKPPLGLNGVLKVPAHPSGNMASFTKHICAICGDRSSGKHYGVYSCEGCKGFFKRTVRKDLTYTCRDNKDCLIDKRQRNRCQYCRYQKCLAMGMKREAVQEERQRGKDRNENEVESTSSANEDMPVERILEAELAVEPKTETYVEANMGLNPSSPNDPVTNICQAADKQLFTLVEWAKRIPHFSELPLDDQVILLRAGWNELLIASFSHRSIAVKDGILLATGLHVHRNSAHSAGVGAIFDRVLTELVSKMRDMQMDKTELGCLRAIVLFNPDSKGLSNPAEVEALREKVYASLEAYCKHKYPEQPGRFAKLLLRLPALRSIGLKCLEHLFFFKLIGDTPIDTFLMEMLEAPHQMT", "experiment": "qHTS assay for small molecule agonists of retinoid X receptor alpha signaling (AID 588544)", "conditions": "HEK293T RXRa-UAS-bla, beta-lactamase reporter, 18 h; series mostly up to 76.7 µM; activation: at the top concentration", "description": "NIH Chemical Genomics Center [NCGC] U.S. Environmental Protection Agency [EPA] National Institutes of Environmental Health Sciences [NIEHS] National Toxicology Program [NTP] NCGC Assay Overview The Retinoid X receptor (RXR), a nuclear hormone receptor is expressed in liver, spleen, placenta, epidermis, central nervous system. These receptors are able to form homo and heterodimers with other nuclear receptors and due to this heterodimerizing ability, RXR functions as master regulators producing diverse physiological effects. Three subtypes of RXR exist; alpha, beta and gamma. Retinoid X receptor alpha (RXR-alpha) has potential roles in metabolic signaling pathways, skin alopecia, dermal cysts, cardiac development, insulin sensitization etc. Therefore screening environmental chemicals on RXR-alpha signaling can be used for the studies focused on such therapeutic applications.\nNCGC Assay Protocol Summary Using a beta-lactamase reporter-gene under control of Retinoid X receptor--alpha (RXR-alpha) response element, a cell-based assay [GeneBLAzer (RXR-alpha -UAS-bla assay developed by Invitrogen] was used to measure RXR-alpha ligands signaling. GeneBLAzer RXR-alpha -UAS-bla HEK293T cells were used with assay medium containing 2% charcoal-stripped FBS. The assay was performed in clear bottom black Greiner 1536-well plates. 9-cis-retinoic acid was used in the screen as the positive control. Library compounds were measured for their ability to stimulate the reporter gene activity. Compounds were screened in a titration series in 1536-well format. The fluorescence intensity (405 nm excitation, 460/530 nm emission) was measured using an EnVision plate reader. Data was normalized relative to 9-cis-retinoic acid control (500 nM, 100%), and DMSO only wells (basal, 0%). Concentration-response titration points for each compound were fitted to the Hill equation yielding concentrations of half-maximal stimulation (EC50) and maximal response (efficacy) values. qHTS protocol for RXR-alpha beta-lactamase assay in agonist mode [Step] [Parameter] [Value] [Description] 1. Reagent; 6 uL; 2500 cells/well 2. Incubation; 37 C for 4 hrs 3. Compounds; 23 nL; 0.59 nM to 92 uM 4. Controls (9-cis-retinoic acid); 23 nL, - One column with dose response, start 38 uM, 1:3 dilutions in duplicates - Final concentrations of 500 nM and 50 nM in two columns 5. Incubation; 37 C for 18 hrs 6. Detection reagent; 1 uL of CCF4-dye 7. Incubation; RT for 2 hrs 8. Detection; Fluorescence; Envision plate reader"}
{"compound": "COc1ccc(O)cc1", "activation": "1.42% (inactive)"}
{"compound": "Cc1cc(C)nc(NS(=O)(=O)c2ccc(N)cc2)n1", "outcome": "inactive"}
{"compound": "CCCCOC(=O)c1ccc(N)cc1", "activation": "-15% (inactive)"}
{"compound": "Cc1cc(O)cc(C)c1Cl", "activation": "8.04% (inactive)"}
{"compound": "CC(=O)Nc1ccc(C(=O)O)cc1", "activation": "1.43% (inactive)"}
{"compound": "Cc1c(N(C)C)c(=O)n(-c2ccccc2)n1C", "outcome": "inactive"}
{"compound": "CCN(CC)C(=O)c1cccc(C)c1", "outcome": "inactive"}
{"compound": "O=C(OOC(=O)c1ccccc1)c1ccccc1", "activation": "17.4% (inactive)"}
{"compound": "CC(=O)NS(=O)(=O)c1ccc(N)cc1", "activation": "4.09% (inactive)"}
{"compound": "Cc1cc(=O)[nH]c(=S)[nH]1", "activation": "1% (inactive)"}
{"compound": "CCCCCC(N)=O", "activation": "11.4% (inactive)"}
{"compound": "CC(=O)OCC(COC(C)=O)OC(C)=O", "outcome": "inactive"}
{"compound": "C=CCNC(N)=S", "activation": "-9.88% (inactive)"}
{"compound": "COC(=O)c1ccc(O)cc1", "activation": "-6.38% (inactive)"}
{"compound": "O=C(c1ccccc1)C(O)c1ccccc1", "note": "(stereo not drawn)", "outcome": "inactive"}
{"compound": "CC(C)=CCC/C(C)=C/CO", "activation": "18.9% (inactive)"}
{"compound": "CCCCCCCCCCCCCCCCCCO", "activation": "0.329% (inactive)"}
{"compound": "Nc1ccc(S(=O)(=O)c2ccc(N)cc2)cc1", "activation": "0.0047% (inactive)"}
{"compound": "CC(=O)Nc1cccc(O)c1", "activation": "-1.74% (inactive)"}
{"compound": "Cc1c(C(=O)NCCO)[n+](=O)c2ccccc2n1[O-]", "activation": "8.3% (inactive)"}
{"compound": "Cc1ccc(C(C)C)c(O)c1", "activation": "5.02% (inactive)"}
{"compound": "CCCCCCCC(=O)OCC(COC(=O)CCCCCCC)OC(=O)CCCCCCC", "activation": "3.1% (inactive)"}
{"compound": "CC(=O)Nc1ccccc1", "activation": "9.35% (inactive)"}
{"compound": "OC[C@@H](O)[C@@H](O)[C@H](O)[C@H](O)CO", "activation": "21.3% (inactive)"}
{"compound": "O=C1C(c2[nH]c3ccccc3c2O)=Nc2ccccc21", "activation": "1.7% (inactive)"}
{"compound": "FC(F)(F)C(Cl)Br", "note": "(stereo not drawn)", "activation": "5.49% (inactive)"}
{"compound": "CCCC(O)C(CC)CO", "note": "(stereo not drawn)", "activation": "3.35% (inactive)"}
{"compound": "CC[N+](CC)(CC(=O)Nc1c(C)cccc1C)Cc1ccccc1", "activation": "1.47% (inactive)"}
